Here are results for 10 molecules from PubChem BioAssay (EPA / NIEHS).

Assay [1] has as its target Luciferin 4-monooxygenase (Photinus pyralis) (UniProt P08659). The experiment in a line: CCTE_Simmons_QuantiLum_inhib_2: CCTE's Firefly Luciferase Inhibition Assay, Simmons Lab (AID 2283767). Put shortly: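 Luminescence loss relative to DMSO vehicle defines inhibition; detection reagent containing 150 uM D-luciferin and 147 uM dATP (final, pH 7.8) is injected immediately before each read. Enzyme is preincubated with an 8-point titration (5 nM–87.5 uM final) for 30 min at 37C.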

A short description of assay [2]: ACEA_AR_agonist_AUC_viability: ACEA Biosciences xCELLigence Real-Time Cell Analysis on Androgen Receptor Agonism for Viability (AID 2283775).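 For AC50: viability read 80 hours after compound addition.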 The gist of the method:
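Real-time impedance tracking of 22Rv1 growth, readings every 5 min for 5 h then hourly; area-under-curve viability endpoint at 80 hours, relative to DMSO. Compounds at eight concentrations, 1:4 steps, top 100 uM, n = 2.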

Assay [3] is described as follows: ACEA_AR_antagonist_AUC_viability: ACEA Biosciences xCELLigence Real-Time Cell Analysis on Androgen Receptor Antagonism for Viability (AID 2283776).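 Note: hits lower the growth signal relative to DMSO meaning cytotoxicity.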 The gist of the method: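 22Rv1 human prostate cancer cells were seeded on electrode plates, monitored overnight, then exposed to eight 1:4 dilutions from 100 uM final. Impedance-based growth kinetics at 80 h gave an AUC viability endpoint normalized to DMSO.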

Assay [4] is described as follows: ACEA_ER_AUC_viability: ACEA Biosciences xCELLigence Real-Time Cell Analysis on Estrogen Receptor Agonism for Viability (AID 2283782).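 Note: continuous compound exposure with impedance area under curve over 80 h; hit means loss of impedance signal meaning reduced cell growth or viability.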 The gist of the method: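 T47D cells preconditioned in phenol red-free RPMI with charcoal-stripped FBS, then dosed with 8-point 1:4 series from 100 uM (up to 0.5% DMSO). Impedance monitored up to ~80 h; area-under-curve loss versus DMSO taken as viability.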

Assay [5] can be described thus: STM_H9_NormalizedViability: Cytotoxicity Assessment at 120 hours in the Stemina devTOX quickPredict H9 human embryonic stem cell (hESC)-based Assay (AID 2283784). Put shortly: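 Pluripotent H9 cells dosed, fresh medium plus compound q24h → cell layer read by CellTiter-Fluor → RFU blank-corrected, normalized to DMSO 0.1% mean. Loss-of-signal fit, DMSO as baseline.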

Assay [6] deals with zebrafish Estrogen Receptor (ESR1), esr1 (gene 259252) (UniProt P57717). Kind of assay: ATG_zfER1_XSP1: Attagene TRANS-FACTORIAL Multi-Species (XSP1) HepG2 Assay for zebrafish Estrogen Receptor (ESR1) (AID 2283772). The gist of the method: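 Trans-activation readout: transfected zebrafish ER-Gal4 drives a UAS reporter in human HepG2 liver cells. After 24 h compound exposure (medium containing 3 nM 6-alpha-fluorotestosterone), induced reporter transcripts were quantified by RT-PCR with capillary electrophoresis, relative to DMSO.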
Chain of zebrafish Estrogen Receptor (ESR1), esr1 (gene 259252) (P57717 whole entry, looked up, the tested form may be a part): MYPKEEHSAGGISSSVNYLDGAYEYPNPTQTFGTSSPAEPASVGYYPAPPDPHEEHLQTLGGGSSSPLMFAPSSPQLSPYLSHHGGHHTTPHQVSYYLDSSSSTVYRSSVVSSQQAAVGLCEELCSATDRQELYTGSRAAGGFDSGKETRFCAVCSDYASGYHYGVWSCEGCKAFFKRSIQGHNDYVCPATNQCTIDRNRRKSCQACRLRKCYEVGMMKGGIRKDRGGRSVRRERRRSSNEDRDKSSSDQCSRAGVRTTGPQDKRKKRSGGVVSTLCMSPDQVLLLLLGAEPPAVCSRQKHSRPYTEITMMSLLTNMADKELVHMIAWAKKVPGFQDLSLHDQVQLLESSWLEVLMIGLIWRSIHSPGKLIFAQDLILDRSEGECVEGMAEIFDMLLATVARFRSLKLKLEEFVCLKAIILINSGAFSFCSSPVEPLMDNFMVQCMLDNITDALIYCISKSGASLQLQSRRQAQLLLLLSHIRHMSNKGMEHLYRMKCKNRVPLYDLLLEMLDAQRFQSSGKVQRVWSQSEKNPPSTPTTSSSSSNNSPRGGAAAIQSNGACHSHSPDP

Assay [7] relates to zebrafish Estrogen Receptor (ESR2B), gene 317733. Kind of assay: ATG_zfER2b_XSP1: Attagene TRANS-FACTORIAL Multi-Species (XSP1) HepG2 Assay for zebrafish Estrogen Receptor (ESR2B) (AID 2283773). Put shortly: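 HepG2 cells transiently transfected with GAL4-UAS reporter units for chimeric zebrafish ER2b-Gal4, with 3 nM 6-alpha-fluorotestosterone present; reporter mRNA measured 24 h after dosing by RT-PCR and capillary electrophoresis, gain versus DMSO.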

The test system of assay [8] is frog Estrogen Receptor (ESR2), gene 100174814. Kind of assay: ATG_frER2_XSP1: Attagene TRANS-FACTORIAL Multi-Species (XSP1) HepG2 Assay for frog Estrogen Receptor (ESR2) (AID 2283774). The gist of the method:
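HepG2 cells transiently transfected with GAL4-UAS reporter units expressing chimeric frog ER-Gal4; 3 nM 6-alpha-fluorotestosterone present. After 24 h dosing, reporter mRNA quantified by RT-PCR and capillary electrophoresis; gain-of-signal fitted relative to DMSO.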

The test system of assay [9] is frog Estrogen Receptor (ESR1), gene 398734. Kind of assay: ATG_frER1_XSP1: Attagene TRANS-FACTORIAL Multi-Species (XSP1) HepG2 Assay for frog Estrogen Receptor (ESR1) (AID 2283777). Put shortly:
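HepG2 cells transiently transfected with frog ER–GAL4 chimera and GAL4-UAS reporter, with 3 nM 6-alpha-fluorotestosterone present; 24 h dosing, reporter mRNA quantified by RT-PCR and capillary electrophoresis, gain of signal versus DMSO.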

Assay [10] deals with zebrafish Estrogen Receptor (ESR2A), gene 317734. Kind of assay: ATG_zfER2a_XSP1: Attagene TRANS-FACTORIAL Multi-Species (XSP1) HepG2 Assay for zebrafish Estrogen Receptor (ESR2A) (AID 2283778). The gist of the method: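 HepG2 cells transiently transfected with GAL4-UAS reporter units driven by a zebrafish ESR2A–Gal4 chimera; 24 h compound exposure with 3 nM 6-alpha-fluorotestosterone present. Reporter mRNA measured by RT-PCR with fluorescent capillary electrophoresis, fitted positive versus DMSO.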

In assay [11] the target is chicken Estrogen Receptor (ESR1), ESR1 (gene 396099) (UniProt P06212). Kind of assay: ATG_chERa_XSP1: Attagene TRANS-FACTORIAL Multi-Species (XSP1) HepG2 Assay for chicken Estrogen Receptor (ESR1) (AID 2283779). Put shortly:
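HepG2 cells transiently transfected with GAL4-UAS reporter units for chimeric chicken ERα-Gal4, dosed 24 h with 3 nM 6-alpha-fluorotestosterone present. Reporter mRNA by RT-PCR and capillary electrophoresis; gain-of-signal fit versus DMSO.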

In assay [12] the test system is turtle Estrogen Receptor (ESR1), gene 101933533. The experiment in a line: ATG_trERa_XSP1: Attagene TRANS-FACTORIAL Multi-Species (XSP1) HepG2 Assay for turtle Estrogen Receptor (ESR1) (AID 2283781). The gist of the method:
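Turtle ERa as a GAL4 chimera in transiently transfected HepG2 cells; reporter mRNA quantified 24 h after dosing by RT-PCR and capillary electrophoresis. 3 nM 6-alpha-fluorotestosterone present; gain of signal versus DMSO.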

Assay [13] in a line: ArunA_NOG_NeuritesPerNeuron: ArunA Biomedical's Neurite Outgrowth (NOG) Assay for Neurites Per Neuron (AID 2283758). Put shortly: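 Differentiated human H9-derived neurons exposed to chemicals for 48 h from seeding, then stained with Hoechst and βIII-tubulin/DyLight 488. Automated imaging counted neurites (processes >10 um) per valid neuron; loss of signal versus DMSO scored.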

In assay [14] the test system is chicken Androgen Receptor (AR), gene 422165. The experiment in a line: ATG_chAR_XSP1: Attagene TRANS-FACTORIAL Multi-Species (XSP1) HepG2 Assay for chicken Androgen Receptor (AR) (AID 2283768). Put shortly: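 HepG2 cells transiently transfected with multiplexed GAL4-UAS reporter units expressing chimeric chicken AR-Gal4; 3 nM 6-alpha-fluorotestosterone for partial AR stimulation; 24 h after dosing, reporter mRNA by RT-PCR and capillary electrophoresis, gain-of-signal versus DMSO.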

In assay [15] the test system is frog Androgen Receptor (AR), gene 399456. Kind of assay: ATG_frAR_XSP1: Attagene TRANS-FACTORIAL Multi-Species (XSP1) HepG2 Assay for frog Androgen Receptor (AR) (AID 2283770). How it is done: ATG_XSP1_multi-species_TRANS is a cell-based, multiplexed assay created by modifying the existing Attagene TRANS-FACTORIAL system to include a panel of nuclear receptors from some or all the following species: human (Homo sapiens), mouse (Mus musculus), frog (Xenopus laevis), zebrafish (Danio rerio), chicken (Gallus gallus), and turtle (Chrysemys picta). The ECOTOX-FACTORIAL format uses HepG2, a human liver cell line, with measurements taken at 24 hours after chemical dosing in a 24-well plate. Xsp1 included 3 nM 6-alpha-fluorotestosterone to partially stimulate the androgen receptor.ATG_frAR_XSP1 is one of 29 assay components measured or calculated from the ATG_XSP1_multi-species_TRANS assay. It is designed to make measurements of mRNA induction, a form of inducible reporter, as detected with fluorescence intensity signals by Reverse transcription polymerase chain reaction (RT-PCR) and Capillary electrophoresis technology.The assay endpoint ATG_frAR_XSP1 was analyzed in the positive analysis fitting direction relative to DMSO as the negative control and baseline of activity. […] Furthermore, this assay endpoint can be referred to as a primary readout, because this assay has produced multiple assay endpoints where this one serves a reporter gene function. […]

Assay [16] deals with zebrafish Androgen Receptor (AR), gene 100005148. The experiment in a line: ATG_zfAR_XSP1: Attagene TRANS-FACTORIAL Multi-Species (XSP1) HepG2 Assay for zebrafish Androgen Receptor (AR) (AID 2283771). Put shortly: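 HepG2 cells were transiently transfected with a zebrafish AR-GAL4 reporter system and partially stimulated with 3 nM 6-alpha-fluorotestosterone. Reporter mRNA was measured after 24 h dosing by RT-PCR with capillary electrophoresis, and gain-of-signal was fitted relative to DMSO.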

The test system of assay [17] is turtle Androgen Receptor (AR), gene 101947425. Kind of assay: ATG_trAR_XSP1: Attagene TRANS-FACTORIAL Multi-Species (XSP1) HepG2 Assay for turtle Androgen Receptor (AR) (AID 2283786). The gist of the method:
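HepG2 cells transiently transfected with a turtle AR–GAL4 chimera and GAL4-UAS reporter, co-treated with 3 nM 6-alpha-fluorotestosterone for partial stimulation. Reporter mRNA is quantified at 24 h by RT-PCR and capillary electrophoresis, gain-of-signal versus DMSO.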

Records with an inconclusive call do not appear. A structure can be active in one record and inactive in another. The source made the active and inactive calls. Rule for the calls: active = hit-call score of the fitted dose curve at least 0.9, where 1 is the maximum; inconclusive = response in the unintended direction; inactive = score below 0.9.

Chain of Luciferin 4-monooxygenase (Photinus pyralis) (P08659 whole entry, looked up): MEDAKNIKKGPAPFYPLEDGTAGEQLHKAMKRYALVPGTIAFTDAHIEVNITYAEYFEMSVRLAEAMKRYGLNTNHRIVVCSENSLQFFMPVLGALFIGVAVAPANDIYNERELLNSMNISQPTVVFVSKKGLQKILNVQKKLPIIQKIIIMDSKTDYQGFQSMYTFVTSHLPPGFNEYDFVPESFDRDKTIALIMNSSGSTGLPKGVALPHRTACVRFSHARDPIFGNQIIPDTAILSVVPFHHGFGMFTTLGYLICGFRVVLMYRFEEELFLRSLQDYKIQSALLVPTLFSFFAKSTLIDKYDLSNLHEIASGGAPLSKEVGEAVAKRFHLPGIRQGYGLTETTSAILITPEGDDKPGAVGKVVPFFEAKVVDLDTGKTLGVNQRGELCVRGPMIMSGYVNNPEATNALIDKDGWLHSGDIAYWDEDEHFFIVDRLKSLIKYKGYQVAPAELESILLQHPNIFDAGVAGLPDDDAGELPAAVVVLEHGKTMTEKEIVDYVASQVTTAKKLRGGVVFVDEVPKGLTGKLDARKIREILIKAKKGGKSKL
Chain of chicken Estrogen Receptor (ESR1), ESR1 (gene 396099) (P06212 whole entry, looked up, the tested form may be a part): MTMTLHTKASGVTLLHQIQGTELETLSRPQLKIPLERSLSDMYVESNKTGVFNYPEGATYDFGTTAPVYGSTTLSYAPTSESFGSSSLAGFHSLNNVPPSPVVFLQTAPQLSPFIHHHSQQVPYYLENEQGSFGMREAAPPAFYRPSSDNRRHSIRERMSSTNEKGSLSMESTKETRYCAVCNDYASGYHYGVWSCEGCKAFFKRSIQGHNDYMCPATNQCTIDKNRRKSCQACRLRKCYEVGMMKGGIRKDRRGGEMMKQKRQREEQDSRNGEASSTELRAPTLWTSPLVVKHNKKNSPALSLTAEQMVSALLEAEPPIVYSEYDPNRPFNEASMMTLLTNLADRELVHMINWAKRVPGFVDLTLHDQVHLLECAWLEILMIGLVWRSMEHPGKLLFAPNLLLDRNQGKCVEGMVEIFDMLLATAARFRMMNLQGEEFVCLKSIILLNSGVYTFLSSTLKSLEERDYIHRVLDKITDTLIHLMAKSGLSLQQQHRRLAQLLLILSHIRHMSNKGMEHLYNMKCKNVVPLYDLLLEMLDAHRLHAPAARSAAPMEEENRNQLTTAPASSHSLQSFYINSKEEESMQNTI

On to `CCOC(=O)O[C@H](C)OC(=O)c1ccc2c(c1)cc(C(=O)NC1CCN(C(C)C)CC1)n2Cc1cc(-c2ccc(Cl)s2)on1`, for which the molecule was called inactive in [1] and in [5]. The concentration at half-maximal activity (AC50) (commonly the concentration giving half of the maximal activity seen) in [2] is 10.3 µM (active); in [3], 4.55 µM (active); in [4], 5.33 µM (active).

Take `CC/C(=C(/CC)c1ccc(O)cc1)c1ccc(O)cc1`: the outcome in assay [1] and in [4] was inactive. Moreover, the AC50 in assay [6] is 0.00024 µM (active); in assay [7] it was 0.0671 nM (active); in assay [8], 7.8e-05 µM (active); in [2] it was 21.3 µM (active); in assay [3], 18 µM (active); in [9] it was 0.0517 nM (active). The concentration at half-maximal activity (AC50) in assay [10] was 0.0485 nM (active); in assay [11] it was 0.0429 nM (active); in assay [12], 0.0379 nM (active); in assay [4], 50 µM (active).

For `Cc1ccc2oc(CN(Cc3ccccc3)C(=O)Nc3c(F)cc(F)cc3F)c(-c3ccc(Cl)cc3)c2c1`, the AC50 in assay [2] was 9.77 µM (active); in assay [3], 14.1 µM (active).

As to `C[C@]12CC[C@@H]3c4ccc(O)cc4CC[C@H]3[C@@H]1CC[C@H]2O`, in assay [1], the call was inactive. Moreover, the AC50 is 90.7 µM (active) in assay [2] and 84.1 µM (active) in assay [3].

`CC(=O)N1CCN(c2ccc(OC[C@H]3CO[C@](Cn4ccnc4)(c4ccc(Cl)cc4Cl)O3)cc2)CC1`: the call in assay [1] and in assay [5] was inactive. For the same molecule, the AC50 in assay [2] is 29.2 µM (active); in assay [3] it was 32.4 µM (active); in [4], 86.7 µM (active).

Take `O=c1ccc2ccccc2o1`: the molecule was called inactive in [2], in assay [3] and in assay [4].

With `Cc1oc2c(NC(=O)c3c(Cl)cccc3Cl)cccc2c1C(C)(C)O`, the AC50 was 22.8 µM (active) in assay [2] and 20.3 µM (active) in assay [3].

In the case of `O=C(OCCCCCCOC(=O)c1ccccc1)c1ccccc1`, the AC50 in assay [2] was 74 µM (active); in assay [3], 71.5 µM (active). Further, the result in [4] was inactive.

With `CC(C)(c1cc(Br)c(O)c(Br)c1)c1cc(Br)c(O)c(Br)c1`, the molecule was called inactive in [13], in assay [1], in assay [14], in assay [15], in assay [16] and in [7]. For the same molecule, the call in assay [9], in assay [10], in assay [11], in [12], in assay [5] and in assay [17] was inactive. Besides, the AC50 in assay [8] was 11.8 µM (active); in [2], 25 µM (active); in assay [3] it was 24.3 µM (active); in assay [4], 73.3 µM (active).

In the case of `O=C1O[C@H]([C@@H](O)CO)C(O)=C1O`, the molecule was called inactive in assay [1], in assay [2], in assay [3] and in assay [4].
